tim23-1 inh: tim23-1 yeast growth inhibition. inhibition, % at 20 µM. AID 463212. hit rate 1.3% among 330,000. S. cerevisiae tim23-1 growth, BacTiter-Glo luminescence, 24 h;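 active = growth inhibition of the mutant yeast at or above 50%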;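 also: temperature-sensitive mutant grown at 25 °C; plate controls were DMSO-treated mutant yeast for no effect and medium wells lacking yeast for full effect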
TIM10 inh: TIM10 yeast growth inhibition; S. cerevisiae TIM10 strain growth, BacTiter-Glo luminescence, 24 h; inhibition, % at 10 µM; hit rate 1.4% among 330,000; AID 463195;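 active = inhibition of 40% or more at the single tested concentration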;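 also: wild-type TIM10 isogenic control strain grown at permissive 25 °C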
NALP3 yeast inh: NALP3 inhibition in yeast; hit rate 0.39% among 330,000; inhibition, % at 10 µM; Yeast reconstituted NLRP3/ASC/caspase-1, beta-gal luminescence, 24 h;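 active = inhibition of 50% or more; inactive = inhibition below 50%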;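 also: plate controls were induced DMSO wells for no effect and uninduced yeast grown without galactose for full effect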
tim10-1 inh: inhibits growth of tim10-1 mutant yeast; S. cerevisiae tim10-1 ts strain growth, BacTiter-Glo, 24 h; inhibition, % at 20 µM; hit rate 2.2% among 330,000; AID 463190;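 active = inhibition of at least 40%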;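 also: mutant grown at 25 °C; 0% = DMSO wells with yeast and 100% = wells holding no yeast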
SKKanGAS inh: SKKanGAS growth inhibition | S. pyogenes SKKanGAS, kanamycin growth, BacTiter-Glo, 6 h | inhibition, % at 7.5 µM | hit rate 1.3% among 300,000 | AID 1662;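 active = mean replicate score, as percent of positive control median, at least 50; inconclusive = mean below 50 but one replicate at or above 50; inactive = mean and every replicate below 50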;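 also: strain carries kanamycin resistance gene driven by streptokinase promoter and grows in 40 µg/ml kanamycin; loss of luminescence reflects streptokinase promoter inhibition or plain growth inhibition; 0% = median of DMSO wells and 100% = positive control at its reference dose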
PfHsp90 set2: inhibits growth of yeast expressing Plasmodium falciparum Hsp90; S. cerevisiae expressing PfHsp90, BacTiter-Glo ATP, 48 h; yeast lacking PDR1 and PDR3 efflux regulators; inhibition, % at 9.4 µM; hit rate 0.32% among 310,000; AID 504621;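 active = every replicate shows inhibition above about 80%, whatever the replicate mean, limit read from the data; inconclusive = mean inhibition reaches the set limit but some replicate falls short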;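 also: 0% = DMSO neutral controls and 100% = 20 µM radicicol positive controls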
TIM10 conf: confirmation of TIM10 yeast growth inhibitors; shares compounds with TIM10 inh; S. cerevisiae tim10 strain growth, BacTiter-Glo luminescence, 24 h; inhibition, % at 10 µM; hit rate 63% among 4,600; AID 463215;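 active = inhibition of yeast growth at or above a set limit in either of two replicates at 10 µM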;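 also: this counterscreen used the strain with wild-type TIM10; 0% = yeast with DMSO and 100% = medium wells lacking yeast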
tim23-1 conf: confirmation of tim23-1 mutant yeast growth inhibitors. shares compounds with tim23-1 inh. S. cerevisiae tim23-1 growth, BacTiter-Glo luminescence, 24 h. inhibition, % at 20 µM. hit rate 83% among 4,400. AID 463218;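 active = inhibition above about 39% in either of two replicate wells at 20 µM, limit read from the data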;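 also: temperature-sensitive tim23-1 mutant grown at 25 °C; 0% = DMSO wells with yeast and 100% = medium wells without yeast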
* hit, by the source's call; ? = inconclusive; · = no result given. Only some compounds are listed: those with a hit (about 4.6% of all), similar ones and a draw of the others.

SMILES	tim23-1 inh	TIM10 inh	NALP3 yeast inh	tim10-1 inh	SKKanGAS inh	PfHsp90 set2	tim23-1 conf	others
Cc1c(OCC(=O)OC(C)(C)C)ccc2c3c(c(=O)oc12)CCC3	20	20	19	13	7	7	·
Cc1ccccc1NC(=O)Cc1nnc(SCC(=O)NC2CCCC2)n1C	-12	5	4	-24	-4	5	·
O=C(CCl)Nc1cccc(-c2cnc3ccccc3n2)c1	63*	40*	-4	34	5	8	40*	TIM10 conf=0
Cc1c(C(=O)N2CCC3(CC2)CC(=O)c2ccccc2O3)cccc1[N+](=O)[O-]	14	12	15	6	-7	-8	·
CC1(C)CC(=O)N(c2cccc(C(F)(F)F)c2)C(=O)C1	11	-4	5	5	2	-7	·
O=C(Nc1ccc2oc(-c3ccccc3F)nc2c1)c1ccc2c(c1)OCCO2	60*	46*	20	39	21	14	70*	TIM10 conf=36*
O=c1c(Cl)c(NCc2ccccc2Cl)cnn1C12CC3CC(CC(C3)C1)C2	52*	41*	37	6	5	16	55*	TIM10 conf=27
COc1cccc(NC(=O)Nc2cc(C(=O)O)ccc2N2CC3CC(C2)c2cccc(=O)n2C3)c1 (stereo not given)	-4	7	9	-11	-1	10	·
CCOc1ccc(NC(=O)CN2C(=O)NC(C)(c3ccc4c(c3)OCCCO4)C2=O)cc1OCC (stereo not given)	·	·	·	·	·	9	·
CCc1ccc(C(=O)CN2C(=O)NC3(CCCCCC3)C2=O)cc1	51*	3	40	13	·	4	32
CCOC(=O)CSc1c(-c2cccs2)[nH]c2ccccc12	55*	49*	8	31	23	-37	52*	TIM10 conf=-17
Cc1ccccc1-c1nc2cc(NC(=O)C3CC3)ccc2o1	71*	63*	35	16	-9	12	75*	TIM10 conf=54*
CCOC(=O)N1CCC2(CC1)C(C#N)=C(N)Oc1c2c(C)nn1-c1cccc(Cl)c1	58*	44*	13	31	17	15	58*	TIM10 conf=30
COc1ccccc1Nc1c([N+](=O)[O-])cc(C)cc1[N+](=O)[O-]	-6	-19	10	-1	-4	6	·
CC(=O)NC(=S)Nc1cccc2ccc(C)nc12	-2	-22	-5	24	-8	-2	·
Cc1ccc(S(=O)(=O)N2CCN(S(C)(=O)=O)C2C)cc1 (stereo not given)	15	17	6	7	-7	-10	·
O=S(=O)(Nc1ccc2oc(-c3ccccc3)nc2c1)c1ccccc1	74*	45*	26	37	-15	-24	66*	TIM10 conf=36*
COc1cc(/C=N/NC(=O)c2ccccc2O)ccc1OC(=O)CC1SC(=O)NC1=O (stereo not given)	10	17	-10	-4	1	-7	·
O=Cc1ccccc1OCCOc1ccc([N+](=O)[O-])cc1	58*	76*	23	36	-21	10	90*	TIM10 conf=68*
O=C(NCc1ccccc1)c1nnc(CS(=O)(=O)c2ccccc2)o1	6	-3	15	13	0	-38	·
CC1=CC(C)(C)NC(=S)N1C(C)c1ccccc1 (stereo not given)	62*	46*	6	24	6	-22	33	TIM10 conf=28
COc1ccc(CCNc2oc(-c3ccc(C)cc3)nc2C#N)cc1OC	55*	53*	26	19	-2	-5	76*	TIM10 conf=61*
Cn1c(SCc2ccc3c(c2)OCO3)nnc1-c1ccccc1	30	97*	24	-3	-1	-5	·	TIM10 conf=11
O=C(N/N=C/c1ccco1)c1ccccc1OCc1ccc(Br)cc1	47	28	5	26	5	16	·
Cc1ccnc2c1ccc1c(C)ccnc12	71*	50*	35	35	·	30	60*	TIM10 conf=-28
SMILES	tim23-1 inh	TIM10 inh	NALP3 yeast inh	tim10-1 inh	SKKanGAS inh	PfHsp90 set2	tim23-1 conf	others
O=C(Nc1ccc2c(c1)nc1n2CCN(Cc2ccccc2)C1)c1cccs1	53*	67*	35	28	-4	-5	73*	TIM10 conf=57*
O=C(Nc1cc2c3c(c1)CC(=O)N3CCC2)c1ccccc1Br	5	7	17	11	2	-19	·
COc1cccc(OC)c1C(=O)N[C@@H]1C(=O)N2[C@@H]1SC(C)(C)[C@@H]2C(=O)O	·	·	·	·	·	18	·
CC12CC3CC(C)(C1)CC(C(=O)NC(=S)N1CCCCC1)(C3)C2	51*	41*	25	25	-6	-23	32	TIM10 conf=14
O=C(Nc1ccc(Cl)cn1)C1CC1	13	6	16	2	2	11	·
COC(=O)c1ccc(COC(=O)C(NC(=O)Cc2ccccc2)C(C)C)cc1 (stereo not given)	22	11	-1	17	·	·	·
N/C(Cc1cccc2ccccc12)=N\OC(=O)c1cccs1	63*	61*	-15	32	26	19	72*	TIM10 conf=78*
CC(C)(C)c1nn(-c2ccccc2)c2[nH]c(=O)c(C=O)cc12	80*	72*	25	-23	4	120*	-44	TIM10 conf=91*
O=C1/C(=C/c2ccc(O)cc2)COc2ccccc21	78*	46*	49	39	12	4	50*	TIM10 conf=36*
COc1ccccc1N1C(=O)CC(N2CCN(c3ccc(Cl)cc3)CC2)C1=O (stereo not given)	9	16	14	6	7	1	·
O=C(Nc1ccc2c(c1)CCC2)c1cccs1	53*	45*	40	34	-1	1	49*	TIM10 conf=35*
CN(C)CC(C)(C)CN=Cc1c(O)[nH]c2ccccc12	12	-5	4	-13	-9	-13	·
COC(=O)c1cnn(-c2ccc(Cl)cc2)c1/C=N/NC(N)=S	5	16	7	10	2	8	·
O=[S@]1Oc2ccccc2-c2ccccc21	69*	58*	17	5	1	110*	-41	TIM10 conf=76*
CC(C)(C)c1nc(SCC(=O)N2CCCC2)c2ccccc2n1	33	16	24	-22	-1	-11	·
N#CCCN(C(=O)COC(=O)C1=NNC(=O)CC1)c1ccccc1	-6	-13	9	-20	-3	·	·
Cc1nn(C)cc1C(C(=O)NC1CCCCC1)N(C(=O)Cc1cccs1)c1ccc(Cl)cc1 (stereo not given)	3	1	-8	-3	2	-44	·

Compound activity as filed in PubChem.
